Data as given in PubChem BioAssay (NCATS).
Values joined by “and” are separate entries in the source; they are usually repeats but may differ in a detail not shown here. Equal values may be shown once. Records with an inconclusive call do not appear. The source holds several records for some structures; these can differ, active in one and inactive in another. Active and inactive are the calls of the source. The call rests on the fitted dose curve.

Assay: Primary qHTS to identify inhibitors of SARS-CoV-2 cell entry (AID 1645846); further: nearly all actives have a fitted effect of over 45% in size
Conditions: SARS-CoV-2 pseudovirus cell entry assay, luminescence; activity change, negative = inhibition: at 57.1 µM (top of the series) unless noted
Excerpt: Assay Provider: Wei Zheng, Ph.D.
National Center for Advancing Translational Sciences, National Institute of Health, Rockville, MD.
SARS-CoV-2 spike protein, within the viral envelope, mediates viral attachment and infection of host cells. The SARS-CoV-2 spike protein specifically binds to the host receptor ACE2 (Angiotensin-converting enzyme 2). This interaction promotes endocytosis of the viral particle, additional events lead to viral-host cell membrane fusion and release of the viral contents, allowing viral replication.
While SARS-CoV-2 requires BSL-3 facilities for live virus work, pseudotyped partices (PP) that incorporate SARS-CoV-2 spike proteins without replication elements could facilitate studies on viral entry mechanisms in a BSL-2 setting. This PP cell entry assay could also enable screening of small molecule compound libraries in BSL-2 setting to identify inhibitors of SARS-CoV-2 cell entry.
PROTOCOL TABLE (format as described by Inglese J, Shamu CE and Guy RK. 2007)
SEQUENCE No. (e.g., 1, 2, 3, etc.); […] (e.g., Cells, Incubation, Reagent, etc.); VALUE and DESCRIPTION.
1. Cells. Seed 1500 HEK293-ACE2 cells (Expi293F with stable expression of human ACE2) in 2 uL/well media (DMEM, 10% FBS, 1x L-glutamine, 1x Pen/Strep, 1 ug/ml puromycin) in white 1536-well assay plates (Greiner #782073).
2. Incubation. Incubate at 37C with 5% CO2 overnight (~16 h).
3. Compounds. Dispense 23 nL/well compounds in DMSO via pin transfer.
4. Incubation. Incubate for 1 hr at 37C 5% CO2.
5. Reagent. Dispense 2 uL/well of SARS-CoV-2-S pseudotyped particles. [a] PPs are produced with murine leukemia virus pseudotyping. [b] SARS-CoV-2-S is Wuhan-Hu-1 sequence (BEI #NR-52420) with C-terminal 19 amino acid truncation.
6. Centrifuge. […]
7. Incubation. Incubate at for 48 hr at 37C 5% CO2
8. Centrifuge. Remove supernatant with gentle centrifugation using a Blue Washer (BlueCat Bio).
9. Reagent. Dispense 4 uL/well of Bright-Glo Luciferase detection reagent (Promega #E2620).
10. Incubation. Incubate for 5 min at room temperature.
11. Detection. Read luminescence signal (Viewlux plate reader, PerkinElmer). Data was normalized with wells containing SARS-CoV-2-S PP as 100%, and wells containing bald PP (no fusion protein) as 0%.
Potency means the concentration at half of the fitted maximal effect.

For `CNCCn1c(=O)c2cc(OC)c(OC)cc2c2cnc3cc4c(cc3c21)OCO4`, which activity change, negative = inhibition is on record?
Its activity change, negative = inhibition is -98.1% [at 11.3 µM].

For `CC(C)Oc1ccc(-c2nn([C@@H](C)c3oc4ccc(F)cc4c(=O)c3-c3cccc(F)c3)c3ncnc(N)c23)cc1F`, which activity change, negative = inhibition is on record?
Its activity change, negative = inhibition is -16.7%.

Which activity change, negative = inhibition does the source give for `CO/N=C(\C(=O)N[C@@H]1C(=O)N2C(C(=O)O)=C(CSc3cnns3)CS[C@H]12)c1csc(N)n1` here?
The activity change, negative = inhibition was -7.92%.

Which activity change, negative = inhibition does the source give for `NCCS[As](SCCN)c1ccc(Nc2nc(N)nc(N)n2)cc1` here?
Its activity change, negative = inhibition is -25.6%.

For `CC(=O)OC1C[C@H](O[C@@H]2C(O)C[C@H](O[C@@H]3C(O)C[C@@H](OC4CC[C@]5(C)C(CCC6C5CC(O)[C@@]5(C)C(C7=CC(=O)OC7)CC[C@@]65O)C4)OC3C)OC2C)O[C@H](C)[C@H]1O[C@H]1OC(CO)C(O)C(O)C1O` (stereo not given in full), which activity change, negative = inhibition is on record?
Its activity change, negative = inhibition is -96.3%.

With `CO[C@H]1/C=C/O[C@@]2(C)Oc3c(C)c(O)c4c(O)c(c(/C=N/N5CCN(C)CC5)c(O)c4c3C2=O)NC(=O)/C(C)=C\C=C\[C@H](C)[C@H](O)[C@@H](C)[C@@H](O)[C@@H](C)[C@H](OC(C)=O)[C@@H]1C` as the molecule, how does the activity change, negative = inhibition read?
The activity change, negative = inhibition was -0.679%.

Which Potency does the source give for `Cc1cc(CC(C)CC(C)(C)C)n(O)c(=O)c1` (stereo not given) here?
Its Potency is 20 µM (active).

Which activity change, negative = inhibition does the source give for `Cc1[nH]c(/C=C2\C(=O)Nc3ccc(F)cc32)c(C)c1C(=O)NCCN1CCCC1` here?
Its activity change, negative = inhibition is -9.79% [at 27.1 µM].

For `[2H]C([2H])([2H])C(O)([C@@H](C)/C=C/[C@@H](C)[C@H]1CC[C@H]2/C(=C/C=C3C[C@@H](O)C[C@H](O)C3)CCC[C@]12C)C([2H])([2H])[2H]`, which activity change, negative = inhibition is on record?
The activity change, negative = inhibition was -60.1%.

For `c1ccc2c(-c3cnn4cc(-c5ccc(OCCN6CCOCC6)cc5)cnc34)ccnc2c1`, which Potency is on record?
The Potency was “inactive”.

With `CC[C@]12C=CCN3CC[C@@]4(c5cc([C@@]6(C(=O)OC)C[C@H]7C[C@@H](C(C)(F)F)CN(Cc8c6[nH]c6ccccc86)C7)c(OC)cc5N(C)[C@H]4[C@@](O)(C(=O)OC)[C@@H]1OC(C)=O)[C@@H]32` as the molecule, how does the activity change, negative = inhibition read?
Its activity change, negative = inhibition is -76.7% [at 19 µM].

Which Potency does the source give for `CC1(C(=O)O)CCC2(C)CCC3(C)C(=CC(=O)C4C5(C)CCC(OC6OC(C(=O)O)C(O)C(O)C6OC6OC(C(=O)O)C(O)C(O)C6O)C(C)(C)C5CCC43C)C2C1` (stereo not given) here?
Its Potency is “inactive”.

For `CC(=O)N1CCC(Nc2cc(C(=O)NC[C@H](O)CN3CCc4ccccc4C3)ncn2)CC1`, which Potency is on record?
Its Potency is “inactive”.

With `COc1ncc(Nc2ncc([C@H](C)N3CCN(S(C)(=O)=O)CC3)cc2-c2nc(C)nc(N)n2)cc1F` as the molecule, how does the activity change, negative = inhibition read?
The activity change, negative = inhibition was -47.8%.

Which Potency does the source give for `CC[C@@H](C)Nc1cc(C(=O)NC2CC3CCC(C2)N3c2ccc(C(=O)C3CC3)cn2)c(C)cc1C(N)=O` (stereo not given in full) here?
Its Potency is 1 µM (active).

With `CCCCCC(O)/C=C/[C@@H]1C(CCCCCCC(=O)O)C(=O)C[C@@H]1O` (stereo not given in full) as the molecule, how does the activity change, negative = inhibition read?
Its activity change, negative = inhibition is -20.3%.

With `Cn1c(=O)cc(N2CCC[C@@H](N)C2)n(Cc2cc(F)ccc2C#N)c1=O` as the molecule, how does the activity change, negative = inhibition read?
The activity change, negative = inhibition was -23.7%.

For `C=CCNc1c(O)cc2c(O)c1C[C@@H](C)C[C@H](OC)[C@H](O)[C@@H](C)/C=C(/C)[C@H](OC(N)=O)[C@@H](OC)/C=C\C=C(\C)C(=O)N2`, which Potency is on record?
The Potency was 3.16 µM (active).

What about the activity change, negative = inhibition of the same molecule?
Its activity change, negative = inhibition is -94%.

Which Potency does the source give for `O=C(O)c1ccc(-c2c[nH]c3ncc(-c4ccccc4)cc23)cc1C1CCCC1` here?
Its Potency is 2.82 µM (active).

With `CS(=O)(=O)N1CCC(NC(=O)c2[nH]ncc2NC(=O)c2c(Cl)cccc2Cl)CC1` as the molecule, how does the activity change, negative = inhibition read?
Its activity change, negative = inhibition is -94.8%.

Which activity change, negative = inhibition does the source give for `O=C(Cc1cccs1)NC1C(=O)N2C(C(=O)[O-])=C(C[n+]3ccccc3)CSC12` (stereo not given) here?
Its activity change, negative = inhibition is -15.7%.

For `O=C(O)[C@H](CC(=O)N1C[C@H]2CCCC[C@H]2C1)Cc1ccccc1`, which activity change, negative = inhibition is on record?
The activity change, negative = inhibition was -3.3%.

With `CC(=NNC(=O)c1cccc(S(=O)(=O)N2CCOCC2)c1)c1cc(Cl)ccc1O` as the molecule, how does the activity change, negative = inhibition read?
The activity change, negative = inhibition was -7.45%.

For `O=C(OCCO)c1ccccc1O`, which activity change, negative = inhibition is on record?
Its activity change, negative = inhibition is -11%.

For `CCC(=O)O[C@@H]1[C@@H](C)O[C@@H](O[C@H]2[C@H](N(C)C)[C@@H](O)[C@H](O[C@H]3[C@@H](CC=O)C[C@@H](C)[C@@H](OC(C)=O)/C=C/C=C/C[C@@H](C)OC(=O)C[C@@H](OC(=O)CC)[C@@H]3OC)O[C@@H]2C)C[C@]1(C)OC(C)=O`, which activity change, negative = inhibition is on record?
The activity change, negative = inhibition was -16.2%.

Which Potency does the source give for `C=C1C(=O)O[C@@H]2[C@H]3O[C@]3(C)CC/C=C(\C)CC[C@@H]12` here?
The Potency was 22.4 µM (active).

With `Cn1cc(-c2cnc3ccc4ccc(CS(=O)(=O)NCc5ccccn5)cc4c(=O)c3c2)cn1` as the molecule, how does the activity change, negative = inhibition read?
The activity change, negative = inhibition was -59.2%.

Which activity change, negative = inhibition does the source give for `COc1ccc(-c2c(Cl)ncn2-c2ccc(S(N)(=O)=O)cc2)cc1F` here?
The activity change, negative = inhibition was -27%.

For `C/C1=C/C[C@@H](/C(C)=C/c2csc(C)n2)OC(=O)C[C@H](O)C(C)(C)C(=O)[C@H](C)[C@@H](O)[C@@H](C)CCC1`, which activity change, negative = inhibition is on record?
Its activity change, negative = inhibition is -64.3%.

Which Potency does the source give for `CCOC(=O)O[C@]1(C(=O)COC(=O)CC)CC[C@H]2[C@@H]3CCC4=CC(=O)C=C[C@]4(C)[C@H]3[C@@H](O)C[C@@]21C` here?
The Potency was “inactive”.

Which activity change, negative = inhibition does the source give for `Cc1c[nH]c2ncnc(N3CCC(CN)(C(=O)Nc4cccc(OC(=O)N(C)C)c4)CC3)c12` here?
The activity change, negative = inhibition was -8.16% and -70.1%.

With `CC1(C)SC2C(NC(=O)Cc3ccccc3)C(=O)N2C1C(=O)O` (stereo not given) as the molecule, how does the activity change, negative = inhibition read?
Its activity change, negative = inhibition is -15.9%.

For `COC(=O)[C@H]1[C@@H](O)[C@@]2(O)c3c(OC)cc(O[C@@H]4O[C@@H]([C@@H](O)CO)CO[C@H]4OC)cc3O[C@@]2(c2ccc(OC)cc2)[C@@H]1c1ccccc1`, which Potency is on record?
The Potency was “inactive”.

With `O=C(O)c1cnn(-c2nc3cc(OC(F)(F)F)c(Cl)cc3[nH]2)c1` as the molecule, how does the Potency read?
The Potency was “inactive”.

Which activity change, negative = inhibition does the source give for `CCO[C@@H]1OC(=O)C[C@@H]1NC(=O)[C@@H]1CCCN1C(=O)[C@@H](NC(=O)c1ccc(N)c(Cl)c1)C(C)(C)C` here?
Its activity change, negative = inhibition is -14.2%.

For `CC(C)[C@H]1C(=O)N[C@@H](CCCN=C(N)N)C(=O)NCC(=O)N[C@@H](CC(=O)O)C(=O)N[C@H](Cc2ccccc2)C(=O)N1C`, which activity change, negative = inhibition is on record?
The activity change, negative = inhibition was -11.5% [at 27.1 µM].

For `Cc1ccc(Nc2cc(N[C@@H]3CCCC[C@@H]3N)nnc2C(N)=O)nc1C`, which Potency is on record?
Its Potency is “inactive”.

Which activity change, negative = inhibition does the source give for `COc1cccc(-c2c(C)n(Cc3c(F)cccc3C(F)(F)F)c(=O)n(C[C@H](NCCCC(=O)O)c3ccccc3)c2=O)c1F` here?
Its activity change, negative = inhibition is -17.5% and -28.9%.

Which activity change, negative = inhibition does the source give for `Cc1nn(C)c(COc2ccc(N3CCN(S(=O)(=O)N(C)C)CC3)cc2)c1-c1cccc2c(CCCOc3cccc4ccccc34)c(C(=O)O)n(CCN3CCOCC3)c12` here?
Its activity change, negative = inhibition is -18.4%.
